Experimental findings from PubChem BioAssay (NCATS) are described below.

The structures appear in SMILES notation. Inconclusive results are not listed. The source made the active and inactive calls. Unless noted, the call rests on the fitted dose curve; in most records, active means well fitted curve in the direction sought with a large enough effect; inconclusive means small, poorly fitted or top-dose-only effect, or another doubt; inactive means no such curve, though single readings can be large; an effect the other way counts as inactive or inconclusive.

The nature of assay [1]: qHTS for differential inhibitors of proliferation of Plasmodium falciparum line 7G8 (AID 1815).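 Further: parasite growth measured after three days of incubation.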 Further: potency means the concentration at half of the fitted maximal effect. Background: qHTS replaces the single test concentration by a dilution series.
The nature of assay [2]: qHTS for differential inhibitors of proliferation of Plasmodium falciparum line GB4 (AID 1816).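 Further: parasite growth measured after 72 h incubation.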 Further: potency means the concentration at half of the fitted maximal effect. Conditions: Potency: Plasmodium falciparum GB4 proliferation inhibition.
Assay [3] in a line: qHTS for differential inhibitors of proliferation of Plasmodium falciparum line 3D7 (AID 1876). Further: potency means the concentration at half of the fitted maximal effect.
Assay [4] is described as follows: qHTS for differential inhibitors of proliferation of Plasmodium falciparum line D10 (AID 1877).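 Further: parasites grown with compound for 72 h before DNA staining.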 Further: potency means the concentration at half of the fitted maximal effect.
Assay [5] in a line: qHTS for differential inhibitors of proliferation of Plasmodium falciparum line W2 (AID 1883).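 Further: parasites grown with compound for 72 h before lysis and staining.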 Further: potency means the concentration at half of the fitted maximal effect. Conditions: Potency: Plasmodium falciparum W2 proliferation inhibition.
A short description of assay [6]: qHTS for differential inhibitors of proliferation of Plasmodium falciparum line HB3 (AID 1886).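 Further: parasites grown with compound for 72 h before SYBR Green readout.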 Further: potency means the concentration at half of the fitted maximal effect. To be noted: Potency: Plasmodium falciparum HB3 proliferation inhibition.
The target of assay [7] is Ferritin light chain (Equus caballus) (UniProt P02791). Briefly: qHTS Validation Assay for Identification of Novel General Anesthetics (AID 2323). Further: series mostly up to about 77 µM. In short, it runs like this: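 Fluorescence at 535 nm (excitation 380 nm) reported loss of 1-AMA binding to horse-spleen apoferritin (10 uM) in PBS with 50% saturated 1-aminoanthracene, after 10 min room-temperature incubation with compound; values from Hill fits of normalized response.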

Assay [8] in a line: qHTS for differential inhibitors of proliferation of Plasmodium falciparum line Dd2 (AID 1882). Further: nearly all actives have a fitted effect of over 65% in size. Further: potency means the concentration at half of the fitted maximal effect. Conditions: Potency: Plasmodium falciparum Dd2 proliferation inhibition. In short, it runs like this: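 SYBR Green DNA fluorescence (ex 485, em 535 nm) after overnight lysis quantifies parasite growth; compound exposure lasted 72 h at 37 C on infected red cells at 2.5% hematocrit, 0.3% parasitemia (final). Artemisinin 0.29 uM and vehicle wells define normalization.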

Assay [9] can be described thus: qHTS Assay for Modulators of Human Peripheral Myelin Protein 22 (PMP22) Expression/Activity (AID 1967; active means well fitted curve in the direction sought with a large enough effect in the signal ratio; the % refers to the signal ratio). In short, it runs like this: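 Luminescence ratio of Pmp22 promoter-driven green luciferase to EF-alpha-driven red luciferase, in engineered mouse MSC80 Schwann cells, served as read-out. Compounds were incubated 24h; untreated cells defined 0% Activity; curves were classified by r2, magnitude and activity.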

Ferritin light chain (Equus caballus), sequence (P02791 2-175 limits assumed): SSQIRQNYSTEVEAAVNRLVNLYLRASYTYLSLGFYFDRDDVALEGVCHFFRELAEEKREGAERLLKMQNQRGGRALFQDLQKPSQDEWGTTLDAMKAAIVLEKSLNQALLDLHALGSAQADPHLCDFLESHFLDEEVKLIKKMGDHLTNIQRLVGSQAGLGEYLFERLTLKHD

As for `NC1CCN(c2cccc(Cl)n2)CC1`, the Potency entry in assay [1], in assay [3], in assay [4] and in assay [6] was “inactive” throughout. For the same molecule, the Potency was 12.6 µM (active) in assay [2] and 5.62 µM (active) in assay [5]. Also, in [7], the result was inactive.

`CN(C)CC[C@@H](c1ccc(Cl)cc1)c1ccccn1`: the Potency in assay [1] was 2.51 µM (active); in assay [8], 3.98 µM (active); in [5] it was 1 µM (active). In addition, the Potency entry in assay [3], in assay [4] and in assay [6] was “inactive” in each case. In addition, the molecule was called inactive in assay [7].

Regarding `C[C@H]1O[C@@H](n2cc(F)c(=O)[nH]c2=O)[C@H](O)[C@@H]1O`, the Potency result in assay [1], in [2], in assay [3], in assay [4], in assay [8] and in assay [5] was “inactive” in each case. For the same molecule, the Potency entry in [6] was “inactive”. Moreover, in [7], the molecule was called inactive.

Turning to `N=c1c[n+](N2CCOCC2)[n-]o1`, the Potency result in assay [1], in assay [2], in [4], in assay [8] and in assay [6] was “inactive” throughout. Moreover, the result in assay [9] and in assay [7] was inactive.

With `CCN(CC)CCNC(=O)c1cc(Cl)c(N)cc1OC`, the Potency result in assay [1], in assay [2], in [3], in assay [4], in assay [8] and in [6] was “inactive” in each case. The molecule was called inactive in assay [9].

`C=Cc1c(C)c2cc3[nH]c(cc4nc(cc5nc(cc1[nH]2)C(C)=C5CCC(=O)O)C(CCC(=O)O)=C4C)c(C)c3C=C`: the Potency result in assay [1], in assay [2], in assay [3], in assay [4], in assay [8] and in [5] was “inactive” each time. The Potency result in assay [6] is “inactive”. Also, in assay [9], the molecule was classed as inactive.

As for `CC(C)(C)c1onc(OCP(=O)(O)O)c1CC(N)C(=O)O` (centres undefined), the Potency result in assay [1], in [2], in assay [3], in [4], in assay [8] and in [6] was “inactive” in each case. Moreover, the outcome in [9] and in assay [7] was inactive.

On to `OCCN1CCN(CCCN2c3ccccc3Sc3ccc(Cl)cc32)CC1`, for which the Potency is 3.55 µM (active) in assay [1]; 4.47 µM (active) in assay [2]; 2.82 µM (active) in assay [3]; 8.91 µM (active) in assay [4]; 7.94 µM (active) in [8]; 2.51 µM (active) in assay [5]. The Potency in assay [6] was 5.01 µM (active). Besides, the call in [7] was inactive.

Consider `C#CCN(C)Cc1ccccc1`, for which the Potency result in assay [1], in [2], in assay [3], in assay [4], in assay [8] and in [6] was “inactive” throughout. For the same molecule, the call in assay [7] was inactive.

As to `CN1CCN(C2Cc3ccccc3Sc3ccc(Cl)cc32)CC1` (centres undefined), the Potency in [1] was 6.31 µM (active); in [2], 11.2 µM (active); in [3], 10 µM (active); in assay [5], 5.01 µM (active); in assay [6], 10 µM (active).

Consider `CSc1ccc2c(c1)C(N1CCN(C)CC1)Cc1ccccc1S2` (centres undefined), for which the Potency in assay [1] was 6.31 µM (active); in [2], 11.2 µM (active); in [3] it was 8.91 µM (active); in [4], 12.6 µM (active); in [8], 8.91 µM (active); in assay [5] it was 4.47 µM (active). In addition, the Potency in assay [6] is 10 µM (active).

As to `CNCCCC1c2ccccc2C=Cc2ccccc21`, the Potency in assay [1] is 5.62 µM (active); in [2], 10 µM (active); in assay [3], 10 µM (active); in assay [4], 14.1 µM (active); in [5], 4.47 µM (active); in assay [6], 11.2 µM (active). Further, the molecule was classed as inactive in assay [7].

With `CC(CN(C)C)CN1c2ccccc2CCc2ccccc21` (centres undefined), the Potency in assay [1] was 8.91 µM (active); in [2], 5.62 µM (active); in [3] it was 8.91 µM (active); in assay [4], 11.2 µM (active); in [5], 6.31 µM (active); in [6] it was 11.2 µM (active). Moreover, in assay [7], the outcome was inactive.

In the case of `CSc1ccc2c(c1)N(CCC1CCCCN1C)c1ccccc1S2` (centres undefined), the Potency in assay [1] is 4.47 µM (active); in assay [2], 3.98 µM (active); in [3] it was 8.91 µM (active); in assay [4], 12.6 µM (active); in assay [8], 12.6 µM (active); in assay [5] it was 5.01 µM (active). For the same molecule, the Potency in [6] was 8.91 µM (active). The call in assay [7] was inactive.

As to `CN(C)CCCN1c2ccccc2Sc2ccc(Cl)cc21`, the Potency in [1] was 4.47 µM (active); in [2] it was 11.2 µM (active); in [3], 4.47 µM (active); in assay [4] it was 12.6 µM (active); in assay [8], 12.6 µM (active); in assay [5], 3.55 µM (active). Moreover, the Potency in assay [6] is 8.91 µM (active). For the same molecule, the outcome in assay [7] was inactive.

Regarding `CCN(CC)CCOC(=O)C1(C2CCCCC2)CCCCC1`, the Potency in assay [1] is 8.91 µM (active); in assay [2], 14.1 µM (active); in assay [4], 15.8 µM (active); in assay [8], 5.01 µM (active); in assay [5], 5.62 µM (active); in [6], 12.6 µM (active). The molecule was classed as inactive in assay [7].

For the molecule `CC(C)(C(=O)O)c1ccc(C(O)CCCN2CCC(C(O)(c3ccccc3)c3ccccc3)CC2)cc1` (centres undefined), the Potency entry in assay [1], in assay [2], in assay [3], in assay [4], in assay [8] and in [6] was “inactive” throughout. Further, in [9], the outcome was inactive.

Regarding `CC(=O)OCC(=O)[C@@]1(O)CC[C@H]2[C@@H]3CCC4=CC(=O)CC[C@]4(C)[C@H]3C(=O)C[C@@]21C`, the Potency entry in assay [1], in assay [2], in [3], in assay [4], in [8] and in assay [6] was “inactive” each time. Also, the outcome in assay [7] was inactive.

`CC(CN1c2ccccc2Sc2ccccc21)N(C)C` (centres undefined): the Potency in assay [1] was 7.08 µM (active); in assay [2], 6.31 µM (active); in assay [3] it was 14.1 µM (active); in [4] it was 14.1 µM (active); in assay [8] it was 5.01 µM (active); in assay [5], 2.24 µM (active). For the same molecule, the Potency in assay [6] is 11.2 µM (active). The outcome in [7] was inactive.

Turning to `NC(N)=NCCC[C@H](N)C(=O)O`, the Potency result in assay [1], in assay [2], in assay [3], in assay [4], in assay [8] and in [5] was “inactive” throughout. For the same molecule, the Potency entry in assay [6] was “inactive”. Moreover, the outcome in [7] was inactive.

In the case of `Nc1cc(=O)[nH]c(N)n1`, the Potency entry in [1], in assay [2], in assay [3], in assay [4], in assay [8] and in assay [5] was “inactive” throughout. For the same molecule, the Potency result in assay [6] was “inactive”. Moreover, the molecule was called inactive in assay [7].
